# Compounds with a hit are over-represented: about 1.1% of the library has one in this group of screens.
# Mtb BioA inh: M. tuberculosis BioA enzyme inhibitors, primary screen, biochemical, plate reader, single point, HTS; 7,8-diaminopelargonic acid synthase BioA (Mycobacterium tuberculosis); purified M. tuberculosis BioA enzyme; inhibition, % at 9.99 µM; 360,000 compounds, 0.096% hits; AID 602481, 2012; in the data active = inhibition above about 40%; inconclusive = no clear call, values can overlap the other calls
# BJeLR lethal: MLPCN primary cell-based screen for lethality selective to Ras in HRASV12 cells; AID 1554, 2009; 300,000 compounds, 0.17% hits; BJeLR (HRASV12) viability, CellTiter-Glo ATP luminescence, 48 h; inhibition, % (concentration not given with the values); in the data active = inhibition above about 50%; inconclusive = no clear call, values can overlap the other calls
# MazF activator: activators of E. coli MazEF toxin-antitoxin RNase, primary screen, biochemical, fluorescence, uHTS. Endoribonuclease toxin MazF (Escherichia coli (strain K12)), P0AE70. FAM/BHQ RNA-DNA oligo cleavage fluorescence, 5 h. activation, % at 20 µM. 350,000 compounds, 0.32% hits; in the data active = activation above about 50%
# Target sequence (P0AE70 whole entry, looked up): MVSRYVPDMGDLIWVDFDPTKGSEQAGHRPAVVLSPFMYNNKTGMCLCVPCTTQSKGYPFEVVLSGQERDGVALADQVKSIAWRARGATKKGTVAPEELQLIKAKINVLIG
# Y pestis TopoI: Yersinia pestis topoisomerase I inhibitors, primary screen, biochemical, cleavage product accumulation, plate reader, single point; Y. pestis Topo-I cleavage product accumulation; DNA topoisomerase I (Yersinia pestis CO92); activity, % at 10 µM; 360,000 compounds, 0.064% hits; in the data active = activity above about 50%, passing the limit was not always enough; inconclusive = no clear call, values can overlap the other calls
# 3CLpro inhibitor: SARS-CoV 3CLpro protease inhibitors, primary screen, biochemical, quenched FRET; Replicase polyprotein 1ab (Severe acute respiratory syndrome coronavirus), P0C6X7; recombinant SARS-CoV 3CLpro, quenched FRET peptide cleavage; inhibition, % at 6 µM; 290,000 compounds, 0.14% hits; AID 1706, 2009; in the data active = inhibition above about 12%
# PfHsp40 yeast: rescue of yeast from PfHsp40 toxicity, primary screen, S. cerevisiae, ATP luminescence | S. cerevisiae expressing PfHsp40, growth rescue | growth rescue, % at 12.5 µM | 340,000 compounds, 0.68% hits; in the data active = growth rescue above about 28%, passing the limit was not always enough; inconclusive = no clear call, values can overlap the other calls;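 also: yeast W303a lacking pdr1 and pdr3 grown in galactose medium; growth measured after three days at 30 °C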
# The depositor's hits bear a star; ? = inconclusive; / = no result shown; + = active, no number.
SMILES,Mtb BioA inh,BJeLR lethal,MazF activator,Y pestis TopoI,3CLpro inhibitor,PfHsp40 yeast
O=S(=O)(NCC[C@@H]1CC[C@@H](NS(=O)(=O)c2cccc(Cl)c2)[C@@H](CO)O1)c1cccc(F)c1,-1,/,/,/,/,/
CCOC(=O)/C=c1/s/c(=C\c2c(OC)ccc3ccccc23)c(=O)n1CC(=O)NCC1CCCO1 (stereo not drawn),/,/,184*,24,/,2
Cn1c(-c2cccc(OCc3ccccc3)c2)nc2c1c(=O)[nH]c(=O)n2Cc1ccccc1,4,/,62*,-5,-3,0
CC(C)(C)OC(=O)N/N=C/c1ccc(N2CCOCC2)s1,/,4,226*,-1,3,-1
CCCn1nc(NC(=O)c2cccs2)c2cc3cc(C)ccc3nc21,1,3,-5,1,5,48*
O=C(CSc1ccccn1)N1CCc2ccccc21,/,10,-5,5,2,72*
CC(=O)N(C1=C(Cl)C(=O)c2ccccc2C1=O)C1CCCCC1,-1,33,11,1,0,147*
CN(N=Cc1ccc([N+](=O)[O-])cc1)c1ccccn1,-1,/,+,-5,/,/
O=C(COC(=O)c1ccc2c(c1)OCCO2)Nc1cc(Cl)ccc1Cl,-2,2,53*,-7,-1,1
CCOC(=O)c1sc(=S)n(-c2cc(F)ccc2F)c1N,8,-1,5,-4,1,1
CC(=O)N1c2ccc(S(=O)(=O)NCCC(=O)NCCc3cccc(C)c3)cc2CC1C (stereo not drawn),-2,-12,3,12,-1,68*
Cc1noc(C)c1S(=O)(=O)Nc1cccc2c1O[C@H](CN(C)C)[C@H](C)CN([C@H](C)CO)C2=O,2,/,/,/,/,/
Cn1c(=O)c2c(nc(SCC(=O)NCc3ccco3)n2C)n(C)c1=O,6,-6,-5,-5,-6,1
Cc1ccc(NC(=O)c2cc3nc(C)cc(C)n3n2)cc1,-1,-6,2,2,3,47*
COc1ccc(NC(=O)N[C@H]2CC[C@H](CC(=O)NC3CCCCC3)O[C@H]2CO)cc1,0,/,/,/,/,/
Cc1ccc(S(=O)(=O)N(CC(=O)NCc2cccs2)c2ccccc2)cc1,0,/,-14,-4,/,42*
CCCOc1ccc(/C(O)=C2/C(=O)C(=O)N(c3ccccn3)C2c2ccc(OC)cc2)cc1C (stereo not drawn),0,3,-8,56*,2,1
Cc1cc(C)cc(OCC(=O)N(C)CC(=O)Nc2ccc(Cl)c(C(F)(F)F)c2)c1,-2,/,2,-8,/,51*
Nc1ccc2ncccc2c1N,-2,/,15,-31,/,0
CC(C)NC(=O)N(C)C[C@@H]1Oc2ccc(N(C)C)cc2C(=O)N([C@@H](C)CO)C[C@@H]1C,-4,/,/,/,/,/
C[C@H]1CN([C@@H](C)CO)C(=O)c2cccc(NS(C)(=O)=O)c2O[C@H]1CN(C)C(=O)Nc1ccc(F)cc1,0,/,/,/,/,/
COc1cccc(NC(=O)N(C)C[C@H]2Oc3ncc(C#Cc4ccncc4)cc3C(=O)N([C@H](C)CO)C[C@H]2C)c1,0,/,/,/,/,/
CCCCn1c(NC(=O)c2ccccc2)nc2ccccc21,-2,-7,-8,-1,3,97*
COc1ccccc1NC(=O)N[C@@H]1CC[C@@H](CCNC(=O)Cc2ccccn2)O[C@H]1CO,-4,/,/,/,/,/
CN1C(=O)c2cc(NC(=O)c3ccc(C(F)(F)F)cc3)ccc2OC[C@H]2O[C@H](CC(=O)NC3Cc4ccccc4C3)CC[C@@H]21,1,/,/,/,/,/
Cc1ccccc1S(=O)(=O)NCC[C@H]1CC[C@H](NC(=O)C2CCC2)[C@H](CO)O1,-5,/,/,/,/,/

# Assay outcomes: PubChem, several laboratories
